This is an account of results in PubChem BioAssay AID2289 (National Center for Advancing Translational Sciences (NCATS), 2010).

The whole screen tested about 340,000 compounds, of which about 3,300 (0.97%) were called active. Another 9% or so got no clear call; they are omitted. Calls follow the shape of the dose curve; as a rule, active = well fitted inhibition curve with a large enough effect; inconclusive = small, poorly fitted or top-dose-only effect, or effect the other way; inactive = flat fitted curve, though single readings scatter. The list shows a part of the results.
Potency is read from the fitted curve at half-maximal effect.

The nature of the experiment: qHTS Assay for Modulators of miRNAs and/or Inhibitors of miR-21. Also: nearly all actives have a fitted effect of over 55% in size. The following applies: HeLa miR-21-FLuc reporter, luciferase luminescence, 48 h; actives lower the signal. The essentials:
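Using DMEM plus 10% FBS, HeLa miR-21-FLuc cells are incubated with test compounds (final up to about 40uM) for 48 hours; firefly luciferase signal is then imaged following reagent-mediated lysis.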
(In qHTS, concentration-response curves come from the screen itself.)
Regarding `Cc1cc2nc(-c3ccc(NC(=O)c4cc5ccccc5o4)cc3)oc2cc1C`, the Potency is 8.26 µM (active).
Under `CCc1ccc(C(=O)N/N=C/c2cccc3ccccc23)nc1` stands 8.26 µM (active).
In the case of `Cc1ccc(NC(=O)c2ccoc2C)cc1C`, the Potency was 4.14 µM (active).
For `C/C(=N\NC(=O)c1ccoc1C)c1cccc2ccccc12`, the Potency is 7.36 µM (active).
Next, `C/C(=N\NC(=O)c1ccoc1C)c1ccccc1`: 1.85 µM (active); `C/C(CC(=O)NC(C)(C)C)=N\NC(=O)c1ccco1`: 6.56 µM (active).
Under `C/C(=N\NC(=O)c1ccco1)c1ccc(-c2ccccc2)cc1` stands 2.93 µM (active).
`Cc1occc1C(=O)NNC(=S)Nc1ccccc1C(F)(F)F`: the Potency is 8.26 µM (active).
Next, `Cc1occc1C(=O)N/N=C/c1cnn(C)c1C`: 13.1 µM (active); `Cc1occc1C(=O)NNC(=O)c1ccccc1C(=O)O`: 1.17 µM (active); `Cc1occc1C(=O)N/N=C/c1cccc2ccccc12`: 2.07 µM (active).
Next, `C/C(=N/NC(=O)c1ccoc1C)c1ccc(N2CCOCC2)cc1`: 0.927 µM (active); `O=[N+]([O-])c1ccccc1-c1cc(-c2ccccc2O)n[nH]1`: 2.07 µM (active).
Under `c1nc(NCCN2CCOCC2)c2c3c(sc2n1)CCCCC3` stands 16.5 µM (active); under `Cc1ccc(O)c(NC(=O)c2cc(-c3ccco3)on2)c1`, 13.1 µM (active).
On to `Cc1ccc(O)c(NC(=O)c2cc(-c3cccs3)on2)c1`, for which the Potency is 4.65 µM (active).
Next, `Cc1ccc(O)c(NC(=O)c2cc(-c3ccccc3)on2)c1`: 2.61 µM (active).
Under `O=C(Nc1cc(Cl)ccc1O)c1cc(-c2ccco2)on1` stands 16.5 µM (active); under `Cc1cc(NCc2ccccn2)ccc1Br`, 9.27 µM (active).
Under `CC(C)(C)c1ccc(-c2nc(C#N)c(NCc3ccncc3)o2)cc1` stands 4.14 µM (active); under `COc1ccc(-c2nc(C#N)c(NCCCn3ccnc3)o2)cc1OC`, 16.5 µM (active); under `COc1ccc(-c2nc(C#N)c(NCCc3ccccc3)o2)cc1`, 9.27 µM (active).
Consider `COc1ccc(-c2nc(C#N)c(NCc3ccc(C)cc3)o2)cc1OC`, for which the Potency is 7.36 µM (active).
Under `COc1ccc(-c2nc(C#N)c(NCCc3ccccc3)o2)cc1OC` stands 2.93 µM (active); under `CCC(=O)Nc1cccc(OCc2cc(=O)n3cc(C)ccc3n2)c1`, 6.56 µM (active).
In the case of `Cc1csc2ncc(C(=O)Nc3ccc4c(c3)OCCO4)c(=O)n12`, the Potency was 0.208 µM (active).
Next, `O=C(Nc1ccc2c(c1)OCCO2)c1cnc2n(c1=O)CCS2`: 1.47 µM (active).
Next, `COc1ccc(-c2noc(-c3ccoc3C)n2)cc1`: 2.07 µM (active).
Next, `COc1cccc(-c2noc(-c3ccoc3C)n2)c1`: 6.56 µM (active); `Cc1ccc(/C=N/Nc2ncnc3nc[nH]c23)cc1`: 0.826 µM (active); `Cc1ccc(NC(=O)Nc2ncnc3nc[nH]c23)cc1`: 2.93 µM (active).
With `Cc1ccc(/C=N/Nc2nnc(Cl)c3ccccc23)cc1`, the Potency was 0.414 µM (active).
With `CCc1ccc(/C=N/Nc2ncnc3nc[nH]c23)cc1`, the Potency is 0.656 µM (active).
Under `Cc1cccc(/C=N/NC(=O)c2ccc(Br)cc2)c1` stands 18.5 µM (active); under `CCN(CC)c1ccc(NC(=S)NC(=O)c2cccs2)cc1`, 2.33 µM (active); under `COc1ccc(NC(=S)NNC(=O)c2cccs2)cc1`, 7.36 µM (active).
For the molecule `O=C(NNC(=S)Nc1ccccc1)c1cccs1`, the Potency was 2.07 µM (active).
Next, `Cc1ccc(-n2ncc3c(Nc4cccc(C)c4C)ncnc32)cc1`: 2.07 µM (active).
For the molecule `CCc1ccccc1Nc1ncnc2c1cnn2-c1ccc(Cl)cc1`, the Potency was 6.56 µM (active).
Next, `CCOc1ccccc1Nc1ncnc2c1cnn2-c1ccc(C)cc1`: 5.21 µM (active); `COc1nc(C)ccc1-c1noc(-c2cccs2)n1`: 1.85 µM (active).
In the case of `COc1nc(-c2ccccc2)ccc1-c1noc(C)n1`, the Potency is 7.36 µM (active).
Next, `CCOc1ccccc1-c1nc(-c2ccc(C)nc2OC)no1`: 3.69 µM (active); `COc1ccccc1-c1nc(-c2ccc(C)nc2OC)no1`: 3.29 µM (active).
Take `CCOc1ccc(-c2nc(-c3ccccc3C)no2)cc1`: the Potency is 0.826 µM (active).
Under `O=C(/C=C/c1c(F)cccc1Cl)Nc1nc2ccccc2[nH]1` stands 5.21 µM (active); under `O=C(/C=C/c1c(F)cccc1Cl)Nc1ncccn1`, 3.29 µM (active).
Under `NC(=O)c1ccccc1NC(=O)/C=C/c1c(Cl)cccc1Cl` stands 2.93 µM (active); under `S=C(Nc1ccc2[nH]ccc2c1)NC1CCCCC1`, 4.14 µM (active); under `Cc1cccn2cc(-c3c[nH]c4ccccc34)nc12`, 13.1 µM (active).
Next, `O=C(c1cc(COc2ccc(F)cc2Cl)on1)N1CCCCCC1`: 4.14 µM (active).
In the case of `O=C(c1cc(COc2ccc(F)cc2Cl)on1)N1CCSCC1`, the Potency was 6.56 µM (active).
Next, `O=C(c1cc(COc2ccc(F)cc2F)on1)N1CCOCC1`: 14.7 µM (active); `O=C(c1cc(COc2ccc(F)cc2F)on1)N1CCSCC1`: 5.85 µM (active); `O=C(c1cc(COc2c(F)cccc2F)on1)N1CCCCCC1`: 7.36 µM (active).
Next, `O=c1c(Cl)c(N2CCN(c3ccc(F)cc3)CC2)cnn1-c1nc2ccccc2s1`: 3.29 µM (active); `Cc1ccc(C)c(N2CCN(c3cnn(-c4nc5ccccc5s4)c(=O)c3Cl)CC2)c1`: 0.927 µM (active); `O=C(/C=C/c1ccccc1)NC1CC2CCC1C2` (configuration not stated): 7.36 µM (active).
Next, `Cc1cc(-c2ccc(N3CCOCC3)cc2)nc2ccccc12`: 3.29 µM (active); `COc1cccc(C(=O)NN2C(=S)N(c3ccccc3)C(=O)C2CC(N)=O)c1` (configuration not stated): 6.56 µM (active).
Regarding `NC(=O)CC1C(=O)N(c2ccccc2)C(=S)N1NC(=O)c1ccc(Br)cc1` (configuration not stated), the Potency was 7.36 µM (active).
For `COc1ccc(-c2nnc(-c3ccccc3)o2)cc1OC`, the Potency is 3.69 µM (active).
Under `COc1ccccc1-c1nnc(-c2ccc(N3CCOCC3)cc2)o1` stands 7.36 µM (active).
Next, `CCOc1ccc(-c2nnc(-c3cccs3)o2)cc1OCC`: 6.56 µM (active); `COc1ccc(-c2nnc(-c3ccc(Br)o3)o2)cc1OC`: 14.7 µM (active).
Next, `COc1ccc(-c2noc(-c3cccs3)n2)cc1OC`: 0.826 µM (active); `c1csc(-c2nc(-c3ccc(-c4ccon4)s3)no2)c1`: 0.329 µM (active); `CN(C)c1ccc(-c2nnc(-c3cccs3)o2)cc1`: 0.117 µM (active).
As to `COc1ccc(CCN(C)C(=O)CCc2nnc(-c3ccccc3)o2)cc1OC`, the Potency was 4.65 µM (active).
Under `CCOc1ccc(-c2nnc(-c3ccco3)o2)cc1OCC` stands 16.5 µM (active); under `COc1ccc(-c2nnc(-c3cccs3)o2)cc1OC`, 2 µM (active); under `CCCOC(=O)c1c(N)sc(C(=O)OCC)c1C`, 14.7 µM (active).
`FC(F)(F)c1ccnc(Oc2ccc(C3=NCCS3)cc2)c1`: the Potency is 1.65 µM (active).
Under `COC(=O)c1sc(-c2ccc(C(C)(C)C)cc2)cc1NC(=O)COCC(=O)O` stands 11.7 µM (active); under `COc1ccc(C(=O)OCc2csc(C)n2)c(O)c1`, 7.36 µM (active).
Under `C(=N\Nc1cc(N2CCCCC2)ncn1)/c1ccco1` stands 2.93 µM (active).
Next, `O=C(/C=C/Nc1ccccc1O)c1ccco1`: 18.5 µM (active).
For the molecule `Cc1c(C(=O)OC(C)C)sc(N)c1C(=O)OC(C)C`, the Potency was 6.56 µM (active).
In the case of `Cc1c(C(=O)OC2CCCC2C)[nH]c2c1C(=O)CCC2` (configuration not stated), the Potency is 6.56 µM (active).
Under `COc1ccc(CNC(=O)Nc2ccccc2)cc1` stands 4.65 µM (active); under `Cc1cccc(OCC(=O)O/N=C(\N)c2ccccn2)c1C`, 6.56 µM (active).
Next, `O=C(COc1ccccc1[N+](=O)[O-])Nc1ccc(Br)cc1`: 3.29 µM (active); `CCCCN1CCc2c([nH]c3ccc(C)cc23)C1=O`: 0.826 µM (active); `c1ccc(N2CCN(c3cnc4ccccc4n3)CC2)cc1`: 1.04 µM (active).
Next, `CC1=NN(C(=O)c2ccc(C)o2)C(O)(c2ccccc2)C1` (configuration not stated): 16.5 µM (active); `COc1ccc(/C=N/Nc2nncc3ccccc23)c(OC)c1`: 5.85 µM (active); `CC(=O)c1ccc(NS(=O)(=O)c2cccc(C)c2)cc1`: 11.7 µM (active).
`C/C(=N/NC(=O)c1ccccc1)C(=O)O`: the Potency was 2.93 µM (active).
Next, `CC(C)c1ccc(NC(=S)NN2CCOCC2)cc1`: 16.5 µM (active); `COc1cc(/C=N/O)ccc1OCc1ccc(Cl)cc1`: 0.369 µM (active).
Turning to `COc1ccc(NC(=O)C2C3CC/C=C\CCC32)cc1` (configuration not stated), the Potency is 6.56 µM (active).
Under `Cc1ccc2scc(N3CCCC(C)C3)c(=O)c2c1` (configuration not stated) stands 6.56 µM (active).
Under `O=[N+]([O-])c1cccc(-c2ccc(SCc3ccccn3)nn2)c1` stands 6.56 µM (active); under `Cc1ccccc1-c1ncnn1-c1sc2c(c1C#N)CCCCC2`, 1.31 µM (active).
Next, `O=C(O)c1ccccc1C(=O)NNc1cccc(Cl)n1`: 5.85 µM (active); `COc1ccc(NC(=O)CSCc2ccccc2C)cc1`: 7.36 µM (active).
Turning to `Cc1cc(N2CCOCC2)n2ncc(-c3ccccc3Cl)c2n1`, the Potency is 1.65 µM (active).
Under `Cc1ccc(-c2ccc(/C=N/O)o2)cc1[N+](=O)[O-]` stands 16.5 µM (active); under `CCN(CC)c1ccc(/C=C(/C#N)C(=O)NCc2ccccc2)o1`, 10.4 µM (active).
Next, `O=C(N/N=C/c1ccccc1[N+](=O)[O-])c1cccs1`: 2.93 µM (active); `N#Cc1c(N2CCOCC2)nsc1-c1ccccc1`: 13.1 µM (active).
Under `Fc1cccc(NCc2ccccc2-c2nnc(-c3ccccc3Cl)o2)c1` stands 1.04 µM (active); under `Cc1ccc2cc(NC(=O)c3ccccc3C)ccc2n1`, 5.85 µM (active); under `O=C1c2ccccc2C(=O)c2cc(NC(=O)C3CC3)ccc21`, 0.736 µM (active).
Turning to `COc1ccccc1NC(=O)Nc1ccc(N2CCOCC2)cc1`, the Potency was 8.26 µM (active).
Under `C/C(=N\O)c1ccc(N2C(=O)C3CC=C(Cl)CC3C2=O)cc1` (configuration not stated) stands 3.29 µM (active); under `CC(C)c1ccc(NC(=O)C(c2ccccc2)N2CC(=O)Nc3ccccc32)cc1` (configuration not stated), 13.1 µM (active).
